Screening data deposited in PubChem BioAssay by National Center for Advancing Translational Sciences (NCATS).
HTT prom inh = HTT promoter inhibition; HEK293 HTT promoter firefly luciferase reporter, 24 h; Potency, µM (top dose mostly 57.5 µM), without a hit: at the highest dose activity change, negative = inhibition, actives largely listed as inhibitors; hit rate 0.93% among 48,000; AID 1508623; note: nearly all actives have a fitted effect of over 50% in size
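HEK293 cells carrying firefly luciferase reporters were seeded at 2,500 per well in Opti-MEM and cultured for 24 h. They were then treated with compounds at up to 57.5 uM final for 24 h at 37 degrees C before Dual-Glo luminescence readout.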
NTMT1 inh = NTMT1 methyltransferase inhibition; Q9BV86; NTMT1 MTase-Glo SAH luminescence, purified enzyme; Potency, µM (series often up to 114 µM), for the others: at the top dose activity change, negative = inhibition, hits mostly inhibitors; hit rate 2.5% among 59,000;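 note: plate controls were DMSO vehicle for no effect and no enzyme for full effect; nearly all actives have a fitted effect of over 65% in size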
GALC G270D act = enhancers of human galactocerebrosidase G270D mutant activity in cells. hit rate 0.1% among 45,000. 145M-Twi-hGALC-G270D cells, HMU-beta-Gal fluorescence, 48 h. P54803. Potency, µM (series often up to 57.5 µM), most hits filed as activators. AID 1159614; note: 0% is about no effect; nearly all actives have a fitted effect of over 65% in size
Target sequence (P54803 whole entry G286D): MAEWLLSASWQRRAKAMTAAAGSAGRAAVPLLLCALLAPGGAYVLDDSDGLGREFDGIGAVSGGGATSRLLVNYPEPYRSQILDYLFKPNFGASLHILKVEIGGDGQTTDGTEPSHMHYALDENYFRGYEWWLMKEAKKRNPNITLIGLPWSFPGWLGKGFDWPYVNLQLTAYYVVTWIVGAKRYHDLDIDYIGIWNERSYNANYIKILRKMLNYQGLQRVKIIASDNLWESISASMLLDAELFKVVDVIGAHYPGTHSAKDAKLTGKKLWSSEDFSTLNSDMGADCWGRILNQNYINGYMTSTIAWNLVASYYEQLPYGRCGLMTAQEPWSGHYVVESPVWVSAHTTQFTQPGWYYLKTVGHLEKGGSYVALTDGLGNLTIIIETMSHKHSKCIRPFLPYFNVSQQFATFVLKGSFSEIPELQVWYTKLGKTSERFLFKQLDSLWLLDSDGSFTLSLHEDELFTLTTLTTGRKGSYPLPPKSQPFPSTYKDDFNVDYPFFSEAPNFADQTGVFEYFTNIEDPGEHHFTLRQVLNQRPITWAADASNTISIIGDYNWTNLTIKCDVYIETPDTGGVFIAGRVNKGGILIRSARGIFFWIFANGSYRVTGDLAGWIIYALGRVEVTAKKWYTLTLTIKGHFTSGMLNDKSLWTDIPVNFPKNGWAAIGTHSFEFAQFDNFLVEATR
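qHTS, 1536-well; 145M-Twi-hGALC-G270D cells (WT line also made) in DMEM/F12 + 10% FBS; compound incubation on live cells; HMU-β-gal 0.1 mM final, pH 5.2, NaTC; carbonate stop; fluorescence increase = enhanced residual activity.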
HTT-AS act = activators of huntingtin-antisense promoter activity | HEK293 HTT-AS promoter firefly luciferase reporter, 24 h; response scale: percent change from vehicle, -100% = no light | Potency, µM (titrated, usually from 57.5 µM), inactives show top-dose activity change, positive = activation, usual class: activators | hit rate 0.24% among 48,000; note: nearly all actives have a fitted effect of over 55% in size
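HEK293 cells carrying firefly luciferase reporters were seeded at 2,500 per well in Opti-MEM and cultured for 24 h. They were then treated with compounds at up to 57.5 uM final for 24 h at 37 degrees C before Dual-Glo luminescence readout.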
An asterisk follows results filed as active; i = inactive; u = inconclusive; x = no result given; ! = not confirmed by another sample; [ ] = remark or other dose. The list is not random: actives were taken first. Their share in the collection is about 2.7%. Calls come from the whole dose curve; as a rule, active = well fitted curve in the direction sought with a large enough effect; inconclusive = small, poorly fitted or top-dose-only effect, or another doubt; inactive = no such curve, though single readings can be large; an effect the other way counts as inactive or inconclusive. Potency is the fitted concentration of half-maximal effect.

SMILES | HTT prom inh | NTMT1 inh | GALC G270D act | HTT-AS act
Cc1ccc(/C=C/c2nc3ccccc3[nH]2)cc1 | -68% | 5µM* | i | -72%
CC1(C)OCCn2c1nc1c(N3CCOCC3)nc(-c3cnc(N)nc3)nc12 | x | 13% | x | x
C=C1C[C@@]23CCC4[C@@](C)(CCC[C@@]4(C)C(=O)OC)C2CC[C@@H]1C3 (stereo partly specified) | x | 1%[29.8 µM] | x | x
O=C(Nc1nc2nc(-c3ccccc3)cc(=O)n2[nH]1)c1ccc(Cl)cc1 | -12% | 50µM* | i | -15%
CCN(CC)CCCCn1c(-c2ccccc2)nc2c(NCc3ccccc3)nc(C)nc21 | x | 89µM* | x | x
c1cc(NC2CCNCC2)nc(-c2cnc3ccccn23)c1 | x | 45µM* | x | x
O=C(CO)[C@@H](O)[C@H](O[C@@H]1O[C@H](CO)[C@H](O)[C@H](O)[C@H]1O)[C@H](O)CO | x | -15%[57.5 µM] | x | x
CCOc1ccc(NC(=O)N2CCN(c3ccc(Cl)c(Cl)c3)CC2)cc1 | u | -14% | i | -23%
CCOc1ccc2nc3cc(N)ccc3c(N)c2c1 | -19% | 20µM* | i | -29%
CCCCc1nn2c(=O)cc(COC(=O)c3cccc(NC(=O)CCc4ccccc4)c3)nc2s1 | 72% | 3% | i | 0.25µM*
CCOc1ccc(-c2cc(C(=O)N3CCN(c4cccc(C)c4)C(C)C3)c3ccccc3n2)cc1 (stereo unspecified) | -18% | -8% | i | 0%
Cc1ccc(C)c(N2CCN(C(=O)NCc3noc4ccccc34)CC2)c1 | u | -2% | i | -24%
O=C(Nc1ccc(C(F)(F)F)cn1)N1CCN(c2ncccc2C(F)(F)F)CC1 | x | 3%[57.5 µM] | x | x
FC(F)(F)c1ccc(CNc2nc(-c3ccccc3C(F)(F)F)nc3ccccc23)cc1 | x | 22% | x | x
CC1=C2[N-][C@H]([C@H](CC(N)=O)[C@@]2(C)CCC(=O)NC[C@@H](C)OP(=O)([O-])O[C@H]2[C@@H](O)[C@@H](n3cnc4cc(C)c(C)cc43)O[C@@H]2CO)[C@]2(C)N=C(C(C)=C3N=C(C=C4N=C1[C@@H](CCC(N)=O)C4(C)C)[C@@H](CCC(N)=O)[C@]3(C)CC(N)=O)[C@@H](CCC(N)=O)[C@]2(C)CC(N)=O.O.[Co+2] | x | 50µM* | x | x
CC1=CC2/C=C(\C)CCC3OC(C)(C)OC3CCC(=O)C23C(=O)NC(CC(C)C)C3C1C (stereo unspecified) | x | 2%[29.8 µM] | x | x
CCN(C)S(=O)(=O)Nc1ccc(F)c(C(=O)c2c[nH]c3ncc(-c4cnc(C5CC5)nc4)cc23)c1F | x | 1% | x | x
CCC1CCCCN1CCCNC(=O)c1cc2c(=O)n(CC)c3ccccc3c2s1 (stereo unspecified) | -1% | u | i | -10%
C=C1CC23CC(=O)C4C(CO)(CO)CCCC4(C)C2CCC1C3 (stereo unspecified) | x | -6%[29.8 µM] | x | x
COC(=O)C(Cc1ccc(OCCn2c(=O)sc3cc(C(=O)c4ccccc4)ccc32)cc1)C(=O)OC | x | 4%[57.5 µM] | x | x
CC1(C)OC(=O)C=C[C@@]2(C)C1CC(=O)[C@]1(C)C2CC[C@@]2(C)[C@H](c3ccoc3)OC(=O)[C@H]3O[C@]321 (stereo partly specified) | x | -14%[29.8 µM] | x | x
COc1ccc(-c2ccc3c(N)c(C(=O)Nc4cc(F)ccc4C)sc3n2)cc1 | -21% | -2% | 16µM* | -28%
O=C(Cn1nc2c(cc1=O)CCCC2)NCc1ccccc1 | 37% | 89µM* | i | u
COc1ccc(C)cc1NC(=O)CCS(=O)(=O)c1cc2c3c(c1)CCN3C(=O)CC2 | -6% | 45µM* | i | 6%
CC1(C)CCCC2(C)c3c4c(c(=O)oc(=O)c3=CCC12)=CCC1C(C)(C)CCCC41C (stereo unspecified) | x | 16%[29.8 µM] | x | x
SMILES | HTT prom inh | NTMT1 inh | GALC G270D act | HTT-AS act
C=CCN(/C=C1\C(=O)O[C@@H](COC)[C@]2(C)C1=C(O)C(=O)C1=C2[C@@H](OC(C)=O)C[C@]2(C)C(=O)CC[C@H]12)CC=C | x | -23% | x | x
C=C(C)C(O)COc1ccc(CC(=O)O)cc1 (stereo unspecified) | x | 1%[57.5 µM] | x | x
c1ccc2[nH]c(-c3cscn3)nc2c1 | 67% | u | i | 19µM*!
CC(=O)c1ccc(N2CCN(c3ncnc4onc(C)c34)CC2)cc1 | 4.5µM* | u | i | -58%
Cc1ccccc1C(=O)Nc1sc2c(c1C(=O)O)CCC(C(C)(C)C)C2 (stereo unspecified) | 2.8µM* | 0% | i | -37%
COc1ccccc1NC(=O)C1=C(C)Nc2nc(SCc3ccccc3F)nn2C1c1ccncc1 (stereo unspecified) | 1% | 89µM* | i | -8%
CC(Cc1ccc(O)c(O)c1)(NN)C(=O)O (stereo unspecified) | 3% | 14µM*! | x | -11%
CC[C@H]1OC(=O)[C@H](C)C(=O)[C@H](C)[C@@H](O[C@H]2O[C@H](C)C[C@H](N(C)C)[C@H]2O)[C@](C)(OC)C[C@@H](C)C(=O)[C@H](C)[C@H]2N(CCCCn3cnc(-c4cccnc4)c3)C(=O)O[C@]12C | x | -4% | x | x
Cc1cc(Br)cc(C)c1NC(=O)c1cnc2ccccn2c1=O | 36% | 7% | i | 28µM*
CCOC(=O)c1cc(-c2ccccc2)n(CCC(=O)Nc2ccc(Cl)c(C(F)(F)F)c2)c1C | 22µM* | 1% | i | -51%
COc1ccc(N2CCN(c3nc4ccccc4n4c(C)nnc34)CC2)cc1 | -5% | 79µM* | i | -8%
CC(=O)Nc1ccc2nc(SCc3ccccc3)sc2c1 | 30% | 4% | i | u
Nc1ccc2cc3ccc(N)cc3nc2c1 | u | 35µM* | i | -44%
COc1ccc(/C=C/c2nc(C#N)c(N3CCN(c4ccccc4)CC3)o2)cc1OC | -9% | -3% | u | -13%
C[C@](N)(Cc1ccc(O)c(O)c1)C(=O)O | -15% | 35µM* | i | -17%
NC(=O)c1cccc(-c2cnc3c(O)ccc(C(=O)O)c3c2)c1 | x | 12% | x | x
Clc1ccc(N2CCN(c3ncnc4c3nc3n4CCCC3)CC2)cc1 | 1.4µM* | -3% | i | -90%
